About 83,000 compounds went through this panel and 20% of them were active in at least one assay; those are over-represented in the sample as a whole.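 Negative percent growth values reflect cell death: -40 means 40% of the cells present at the start died, and -100 means all died.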 A number with no mark means an inactive call. Activity calls are given as the source filed them. Rule for the calls: active = growth percent below 10; inactive = the rest.
How the values were obtained:
Test in all cases: NCI-60 one-dose screen, 48 h (100 = growth as untreated, 0 = no growth, -100 = all killed)
Settings in all cases: 10 µM unless noted
[1] = test system: NCI-H23 lung
[2] = test system: NCI-H322M lung
[3] = test system: HOP-62 NSCLC
[4] = test system: NCI-H460 lung
[5] = test system: HOP-92 NSCLC
[6] = test system: NCI-H522 lung
[7] = test system: A549/ATCC NSCLC
[8] = test system: 786-0 renal
[9] = test system: DU-145 prostate
[10] = test system: K-562 leukemia
[11] = test system: MALME-3M melanoma
[12] = test system: MDA-MB-231 breast
[13] = test system: RXF 393 renal
[14] = test system: SF-268 CNS
[15] = test system: SF-295 CNS
[16] = test system: SF-539 CNS
[17] = test system: UACC-257 melanoma
[18] = test system: M14 melanoma
[19] = test system: HCT-15 colon
[20] = test system: COLO 205 colon

SMILES	growth [1]	growth [2]	growth [3] [%]	growth [4]	growth [5]	growth [6]	growth [7]	growth [8]	growth [9] [%]	growth [10]	growth [11]	growth [12]	growth [13]	growth [14] [%]	growth [15]	growth [16]	growth [17]	growth [18]	growth [19]	growth [20]
O=S(=O)(Nc1ncccn1)c1ccc(NC2Nc3nc4ccccc4nc3S2)cc1 (configuration not stated)	97%	97.7%	99.6	103%	105%	94.5%	95.8%	100%	105	98.2%	96.1%	99.3%	109%	97.9	99.5%	95.5%	94%	95.5%	96.9%	
Nc1ccc(-c2nc3cc(Oc4ccc(Oc5ccc6[nH]c(-c7ccc(N)cc7)nc6c5)cc4)ccc3[nH]2)cc1	78.6%	118%	107	95.2%	104%	73.7%	96.8%	92%		94.9%	81.4%	103%	107%	113	63.4%	102%	95.8%	94%	100%	75%
Cc1ccccc1CNC(=O)C1CN(c2ccc(Cl)cc2)N(c2ccc(Cl)cc2)C1=O (configuration not stated)	90.6%	89.1%	83.2	91.4%	96.9%	68.5%	64.4%	96.7%	99.7	51.6%	91.1%	84.6%	91.6%	83.7	90.1%	98.7%	78.6%	90.1%		
COc1ccc(N2C(=O)CC(c3cc(OC)c(OC)c(OC)c3)C3C2=NC(=O)N3C)cc1 (configuration not stated)	110%	105%	108	108%	105%	97.5%	104%	103%	106		105%	109%		100	101%	97.9%	98.2%	105%	102%	101%
CCOc1ccc(Nc2ccnc3cc(Cl)ccc23)cc1	-3.27% (active)	-0.617% (active)	24.5	5.71% (active)	-25% (active)	-35.4% (active)	1.55% (active)	19.1%		9.05% (active)	-25.2% (active)	-31.6% (active)	3.65% (active)	22.7	-53% (active)	24.4%	-33.6% (active)	14.7%	17.2%	-91.1% (active)
COc1cccc2c(=O)c3c(sc12)c(NCCCNCCO)nc1ccccc13	63.1%	53.4%	44.4	-75.1% (active)	10.2%	60.9%	34.5%	56.3%	41.4	-46.9% (active)	81.2%	23.9%	44.5%	48.2	73%	64.9%	84.5%	41.9%	25.6%	
CC(=O)c1ccc(Nc2nc(NCCO)nc(Nc3ccc(Cl)cc3)n2)cc1	99.1%	97.1%	100	93.6%	86.4%	81.2%	85.6%	104%	94.8	78%	93.5%	82.5%	67.2%	91.9	97.8%	87.2%	88.4%	114%	73.9%	
Cc1nn(-c2nc3ccccc3[nH]2)c2c1C(c1ccc(OCC(N)=O)cc1)CC(=O)N2 (configuration not stated)	103%	105%	100	103%	105%	100%	109%	104%	107		88.2%	103%		96.4	69.5%	100%	110%	80%	98%	117%
COc1ccccc1C1=C(Br)C(=O)c2nc(C)ccc2C1=O	93.4%	100%	106	99.4%	86.3%	-38% (active)	109%	104%	109	65%	62.4%	96.6%	102%	97.5	98.6%	105%	99.6%	93.7%		
CCCN1CCN(c2ccc3nc(-c4ccc5nc(-c6cc(OC)ccc6OC)[nH]c5c4)[nH]c3c2)CC1	103%	115%	117	100%	110%	113%	115%	101%	114	-45.3% (active)	139%	107%	93.3%	106	104%	96.2%	110%	111%	62.1%	
O=C(/C=C/c1ccc(C(F)(F)F)cc1)c1ccc(Nc2nc(NCCO)nc(N3CCOCC3)n2)cc1	39.4%	40.5%	33	11.7%	64%	45.6%	13.1%	-2.96% (active)	13	5.46% (active)	97%	46.7%	73.9%	36	81.4%	50.6%	98.9%	37.5%	7.59% (active)	
COc1cc(C2C(C#N)=C(N)OC3=C2C(=O)c2ccccc2C3=O)cc(OC)c1O (configuration not stated)	32.5%	47.7%	34.2	12.7%	43.7%	-10.1% (active)	52.3%	35.4%	17.8		54.7%	57.1%		42.2	29.3%	0.132% (active)	55.9%	21.1%	23.6%	44.6%
O=C(NCc1ccco1)C1CN(c2ccc(Cl)cc2)N(c2ccc(Cl)cc2)C1=O (configuration not stated)	59.5%	68.2%	48.6	14.4%	78.1%	39.3%	40.1%	37.6%	70.1	17.9%	37.2%	59.1%	58.2%	50.9	30.1%	49.4%	69.1%	32.1%	28.4%	
CNCCNc1nc2ccccc2c2c(=O)c3cccc(OC)c3sc12	47.1%	33.8%	34.1	-68.2% (active)	5.16% (active)	27.5%	17.9%	26.5%	12.6	-39% (active)	59.6%	13.8%	41.5%	37.8	52.6%	34.9%	64%	-71.3% (active)	-39.9% (active)	
O=c1c2cc(F)ccc2sc2c(NCCN3CCCC3)nc3ccccc3c12	77.1%	69%	67.6	12.3%	27.5%	63.8%	53.7%	55.6%	45.8	-43.2% (active)	83%	30.8%	38.3%	47	85.6%	61.8%	92%	15.1%	27.6%	
O=C(O)c1cn(C2CC2)c2cc(N3CCN(C(=O)C[n+]4ccccc4)CC3)c(F)cc2c1=O	104%	105%	103	106%	98.5%	93.4%	99.1%	98.5%	102		99.5%	105%		95.3	101%	95.1%	101%	106%	102%	121%
O=C(/C=C/c1ccccc1)c1ccc(Nc2nc(NCCO)nc(Nc3ccc(Cl)cc3)n2)cc1	82.7%	91.6%	93.2	81%	96.2%	83.3%	64.6%	83.9%	73.6	36.1%	98.7%	71.4%	73.2%	73.8	96.1%	73%	94.7%	99.9%	8.55% (active)	
